PubChem BioAssay AID2289 (National Center for Advancing Translational Sciences (NCATS), 2010)
Among all 340,000 compounds or so, about 3,300 (0.97%) were called active. Not shown: some 9% with an inconclusive outcome. The call rests on the fitted dose curve; in most records, active means well fitted inhibition curve with a large enough effect; inconclusive means small, poorly fitted or top-dose-only effect, or effect the other way; inactive means flat fitted curve, though single readings scatter. This is one part of the list.
Potency means the concentration at half of the fitted maximal effect.

Assay: qHTS Assay for Modulators of miRNAs and/or Inhibitors of miR-21; further: nearly all actives have a fitted effect of over 55% in size
Conditions: HeLa miR-21-FLuc reporter, luciferase luminescence, 48 h; actives lower the signal
Text: MLSCN Grant: 1 R21 NS059478-01 Assay Provider: Qihong Huang, The Wistar Institute NCGC Assay Overview: MicroRNAs (miRNAs) are endogenously encoded small (~20-25 nucleotides), nonprotein-coding RNAs that are involved in post-transcriptional repression of target messenger RNAs (mRNAs) (Le and Hannon, 2004). Estimated to be involved in the regulation of 30% of all protein-coding mRNAs (Filipowicz et al., 2008), miRNAs play a significant role in many biological processes including cellular differentiation and tissue development (Ghildiyal and Zamore, 2009).
NCGC Assay Protocol Summary: Reagents: HeLa cells stably expressing firefly luciferase (FLuc) under the control of a CMV promoter (upstream) and a miR-21 binding sequence directly downstream of the gene. These cells endogenously express miR-21. Control compounds used were compound C3 (provided by collaborator), N6-phenyladenosine (MP Biomedicals, 0215379625), and DMSO. Assay Summary: 6uL of HeLa miR-21-FLuc cells in assay buffer (DMEM, Invitrogen #21063-029; 10% FBS, HyClone #SH30071.03) were dispensed at 2000cells/well (3.3 x 10^5 cells/mL) into Greiner solid-white TC-treated 1536-well plates using a Multidrop Combi (Thermo Fisher Scientific). Plates were incubated for one hour at 37 degree Celsius, 95% humidity, 5% CO2. These assay plates were then treated with 23nL of compound or DMSO using a Kalypsys pin tool, which allows for delivery of a 24-point titration of each compound to the assay plate, with a final compound concentration ranging from approximately 40uM to 5pM. Assay plates were then incubated for 48 hours. After incubation, plates were allowed to come to RT for one hour prior to delivery of 3uL of 3X luciferase detection reagent. After a 15 minute incubation to allow for cell lysis, luciferase activity was measured using a ViewLux CCD imager (PerkinElmer), with an average exposure time of 2-12 seconds. Keywords: NIH Roadmap, MLPCN, MLSMR, qHTS, miR-21, microRNA, firefly luciferase, FLuc.
In the case of Cn1cnc2cc(NC(=O)c3ccc(Cl)cc3)ccc21, the Potency is reported as 1.85 µM (active). For Cn1nnc2cc(NC(=O)Nc3cccc(Cl)c3)ccc21, the Potency was 1.47 µM (active). For CN1C(=O)/C(=C/c2ccc(N3CCCCCC3)o2)C(=O)NC1=S, the Potency was 0.826 µM (active). In the case of Cc1ccc(NC(=O)O/N=C/c2cccc([N+](=O)[O-])c2)cc1, the Potency is reported as 16.5 µM (active). In the case of Cc1ccc(NN=C2C(=O)OC(C)(C)OC2=O)c(C)c1, the Potency is reported as 11.7 µM (active). With Cc1ccc(-c2cc(NC(=O)c3ccccc3)on2)cc1 the Potency was 2.93 µM (active). In the case of c1ccc(-c2nc(N3CCOCC3)s[n+]2-c2ccccc2)cc1, the Potency is reported as 13.1 µM (active). With COc1ccc(-c2cc(=NCC(=O)O)c3ccccc3o2)cc1 the Potency was 3.69 µM (active). With COc1ccc(CNC(=O)c2ccc(C(C)C)cc2)cc1 the Potency was 3.29 µM (active). In the case of Cc1cc(C(=O)Nc2ccccc2)nn1C(C)(C)C, the Potency is reported as 2.07 µM (active). For CC(=O)Nc1ccccc1C(=O)OCC(=O)c1ccccc1Cl, the Potency was 14.7 µM (active). With Cc1nc2ccc(NC(=O)C3COc4ccccc4O3)cc2s1 (stereo not given) the Potency was 7.36 µM (active). In the case of CCN(CC)C(=O)Oc1ccc2cc(Br)ccc2c1, the Potency is reported as 11.7 µM (active). With c1ccc(CN2CCc3nc4ccccc4cc3C2)cc1 the Potency was 14.7 µM (active). In the case of O=C(NCC(c1cccnc1)N1CCOCC1)Oc1ccccc1 (stereo not given), the Potency is reported as 16.5 µM (active). With Cc1cccc(OCCn2c(=O)oc3ccc(C)cc32)c1 the Potency was 14.7 µM (active). In the case of Cc1ccc(-c2nn(Cc3ccccc3)cc2C=O)cc1, the Potency is reported as 6.56 µM (active). In the case of O=c1cc(-c2ccc(O)c(O)c2)oc2cc(O)cc(O)c12, the Potency is reported as 3.29 µM (active). For CC(C)(C)n1cc(C(=O)c2ccc3ccccc3c2O)cn1, the Potency was 0.233 µM (active). With Cc1nc2ccc(NC(=O)c3ccc(Cl)s3)cc2s1 the Potency was 2.93 µM (active). In the case of CN(CC(=O)N1CCc2ccccc21)S(=O)(=O)c1cccs1, the Potency is reported as 5.85 µM (active). With Cc1nc(Cl)sc1C(=O)Nc1ccc2ccccc2c1 the Potency was 5.85 µM (active). With O=C(c1cc(-c2cccc(Cl)c2)on1)N1CCOCC1 the Potency was 8.26 µM (active). With Cc1ccnc(SCc2nc3ccccc3s2)n1 the Potency was 7.36 µM (active). With O=c1oc2ccccc2n1CCCOc1ccccc1 the Potency was 13.1 µM (active). With COc1ccc(-c2n[nH]c(=S)n2-c2ccc3c(c2)OCCO3)cc1OC the Potency was 16.5 µM (active). In the case of O=c1c2ccccc2[nH]c(=S)n1-c1ccc2c(c1)OCCO2, the Potency is reported as 7.36 µM (active). In the case of O=c1c2ccccc2nc(Cc2ccccc2)n1-c1ccccc1, the Potency is reported as 5.85 µM (active). In the case of CC1CCc2c(sc3nc(CSc4n[nH]c(N)n4)[nH]c(=O)c23)C1 (stereo not given), the Potency is reported as 16.5 µM (active). With O=C(NNc1c(F)c(F)cc(F)c1F)c1cc2ccccc2oc1=O the Potency was 8.26 µM (active). For c1ccc2c(CN3CCCCCC3)c[nH]c2c1, the Potency was 2.93 µM (active). For O=C(Oc1ccc2cc(Br)ccc2c1)N1CCCCCC1, the Potency was 4.14 µM (active). For Cc1ccc(-c2nc(N3CCOCC3)s[n+]2-c2ccccc2)cc1, the Potency was 5.21 µM (active). In the case of CCCCn1c(O)c(/C(C)=N/NC(=O)Nc2ccccc2)c(=O)[nH]c1=O, the Potency is reported as 11.7 µM (active). In the case of COC(=O)C(O)(c1ccc(NC(=O)NC2CCCCC2)cc1)C(F)(F)F (stereo not given), the Potency is reported as 8.26 µM (active). For COc1ccc2nc(NC3=NCCN3)sc2c1, the Potency was 1.65 µM (active). With Nc1nc(SCc2ccc(Cl)cc2Cl)n[nH]1 the Potency was 14.7 µM (active). For O=C(CSCc1ccccc1)Nc1ccc2c(c1)OCO2, the Potency was 5.21 µM (active). In the case of O=C(Nc1nc2c(s1)CCCCCC2)Nc1ccc(F)cc1F, the Potency is reported as 0.329 µM (active). In the case of COc1ccccc1N=Nc1c(O)[nH]c(=S)[nH]c1=O, the Potency is reported as 13.1 µM (active). In the case of CCN(CC)c1ccc(/C=C2\C(=O)NC(=S)N(C)C2=O)o1, the Potency is reported as 1.31 µM (active). For BrCC1C[n+]2c(SCc3ccccc3)nc3sc4c(c3c2O1)CCCC4 (stereo not given), the Potency was 16.5 µM (active). In the case of CCCCN1CC(O)=C(c2nc3ccccc3s2)C1=N, the Potency is reported as 6.56 µM (active). In the case of COc1ccc(NC(=O)CCCn2c(=O)oc3ccccc32)cc1Cl, the Potency is reported as 9.27 µM (active). With COc1ccc(-c2cc(=NCCC(=O)O)c3cc(C)ccc3o2)cc1 the Potency was 0.656 µM (active). For COc1ccc(CCN2CCCC(CN(C)C(=O)c3cc(C)oc3C)C2)cc1 (stereo not given), the Potency was 4.65 µM (active). In the case of Cc1cccc(N=Nc2ccc(N(C)C)cc2)c1, the Potency is reported as 2.93 µM (active). For CN(C)C(=O)Oc1ccc2c(c1)O/C(=C\c1ccccc1)C2=O, the Potency was 4.65 µM (active). With Cc1cc(C(=O)Nc2ccc3c(c2)OCCO3)nn1C(C)(C)C the Potency was 5.85 µM (active). In the case of Cc1cnn(-c2cc(Oc3ccccc3)ncn2)c1, the Potency is reported as 16.5 µM (active).
